About 83,000 compounds went through this panel and 20% of them were active in at least one assay; those are over-represented in the sample as a whole.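 Percent growth is the endpoint: 0 to 100 indicates growth inhibition (40 means 60% inhibition), 0 means no net growth, and negative values indicate cell death.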 Activity calls are given as the source filed them. Rule for the calls: active = growth percent below 10; inactive = the rest.
tested on: MDA-MB-468 breast; experiment: NCI-60 one-dose screen, 48 h (100 = growth as untreated, 0 = no growth, -100 = all killed); details: 10 µM unless noted

| SMILES | growth |
| --- | --- |
| COc1cccc(C2CC(=O)Nc3c2c(C)nn3-c2nc3ccccc3[nH]2)c1OC (centres undefined) | 71.5% (inactive) |
| CC/C=C\C/C=C\C[C@H](O)C/C=C1/C(=O)C=C[C@@H]1C/C=C\CCCC(=O)O | 23.5% (inactive) |
| CN1CCN(Cc2ccc(NC(=O)c3cncc(C#Cc4cnc5ccc(OCC6(C)COC6)nn45)c3)cc2C(F)(F)F)CC1 | -73.8% (active) |
| CN(C)c1ccc(N=C2C=CC(=O)c3ccccc32)cc1 | 65.6% (inactive) |
| Cc1nn(-c2ccc([N+](=O)[O-])cc2)c2ncnc(N/N=C/c3ccccc3O)c12 | -16.6% (active) |
| CN(CCNCc1ccccn1)CCNCc1ccccn1 | -15.6% (active) |
| CCOC(=O)CC1CSC(N/N=C/c2ccc(O)cc2)=N1 (centres undefined) | 108% (inactive) |
| CCC(CCNc1cc(OC)cc2cccnc12)CN1C(=O)c2ccccc2C1=O (centres undefined) | 7.31% (active) |
| CCN(CC)c1ccc(/C=N/NC(=O)c2ccc(S(N)(=O)=O)cc2)c(O)c1 | -0.911% (active) |
| N#C/C(=C\c1ccccc1Cl)c1cc2ccccc2[nH]1 | 58.1% (inactive) |
| C1CCC([PH+](C2CCCCC2)C2CCCCC2[PH+](C2CCCCC2)C2CCCCC2)CC1.[Au].[CH-]1CCCCC1C1CCCC[N-]1 (centres undefined) | -33.9% (active) |
| Cc1cc(N2CCOCC2)nc(N(CCNc2ccnc3cc(Cl)ccc23)Cc2ccco2)n1 | 23.5% (inactive) |
| CC(=O)Cc1nsc(NC(=O)c2ccoc2COc2ccccc2)n1 | 124% (inactive) |
| N#Cc1c(N2CCOCC2)nc2sc3cc(Cl)ccc3n2c1=N | 15.8% (inactive) |

— PubChem BioAssay (NCI)
